± gives the standard deviation of the averaged measurements. About 6,500 targets were measured; listed, in parts, are those with the largest changes and a random draw of the rest.

Compound in the assay: Nc1ncnc2c1ncn2[C@@H]1O[C@H](COP(=O)(O)OP(=O)(O)OP(=O)(O)O)[C@@H](O)[C@H]1O [adenosine triphosphate]
Kind of assay: NP40-soluble protein abundance relative to vehicle (solubility fold change) (ratio); higher = more soluble protein in presence of ATP. An outline of the steps: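 Eight concentrations, 0.1 to 10 mM, were tested on Jurkat crude lysate for 10 min at room temperature and then 3 min at 37 °C, in three independent experiments. The lysate was solubilised with 0.8% NP40 and benzonase, ultracentrifuged, and the supernatant TMT-labelled for LC-MS/MS. Each value is the fold change against the detergent-processed vehicle in its own replicate, from vsn-normalised intensities.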

Sequence of UniProt Q9Y639 (Q9Y639 whole entry): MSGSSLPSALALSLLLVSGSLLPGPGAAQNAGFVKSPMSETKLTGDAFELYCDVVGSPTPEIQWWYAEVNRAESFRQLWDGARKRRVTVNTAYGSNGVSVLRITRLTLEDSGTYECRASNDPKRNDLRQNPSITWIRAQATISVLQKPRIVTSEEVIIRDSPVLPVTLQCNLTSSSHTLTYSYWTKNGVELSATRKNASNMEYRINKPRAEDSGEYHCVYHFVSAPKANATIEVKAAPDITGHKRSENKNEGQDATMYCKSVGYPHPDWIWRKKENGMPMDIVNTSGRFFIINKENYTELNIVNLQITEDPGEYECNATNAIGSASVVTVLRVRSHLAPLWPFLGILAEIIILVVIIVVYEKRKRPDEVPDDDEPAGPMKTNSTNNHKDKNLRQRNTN
Sequence of UniProt Q9UPN7 (Q9UPN7 whole entry): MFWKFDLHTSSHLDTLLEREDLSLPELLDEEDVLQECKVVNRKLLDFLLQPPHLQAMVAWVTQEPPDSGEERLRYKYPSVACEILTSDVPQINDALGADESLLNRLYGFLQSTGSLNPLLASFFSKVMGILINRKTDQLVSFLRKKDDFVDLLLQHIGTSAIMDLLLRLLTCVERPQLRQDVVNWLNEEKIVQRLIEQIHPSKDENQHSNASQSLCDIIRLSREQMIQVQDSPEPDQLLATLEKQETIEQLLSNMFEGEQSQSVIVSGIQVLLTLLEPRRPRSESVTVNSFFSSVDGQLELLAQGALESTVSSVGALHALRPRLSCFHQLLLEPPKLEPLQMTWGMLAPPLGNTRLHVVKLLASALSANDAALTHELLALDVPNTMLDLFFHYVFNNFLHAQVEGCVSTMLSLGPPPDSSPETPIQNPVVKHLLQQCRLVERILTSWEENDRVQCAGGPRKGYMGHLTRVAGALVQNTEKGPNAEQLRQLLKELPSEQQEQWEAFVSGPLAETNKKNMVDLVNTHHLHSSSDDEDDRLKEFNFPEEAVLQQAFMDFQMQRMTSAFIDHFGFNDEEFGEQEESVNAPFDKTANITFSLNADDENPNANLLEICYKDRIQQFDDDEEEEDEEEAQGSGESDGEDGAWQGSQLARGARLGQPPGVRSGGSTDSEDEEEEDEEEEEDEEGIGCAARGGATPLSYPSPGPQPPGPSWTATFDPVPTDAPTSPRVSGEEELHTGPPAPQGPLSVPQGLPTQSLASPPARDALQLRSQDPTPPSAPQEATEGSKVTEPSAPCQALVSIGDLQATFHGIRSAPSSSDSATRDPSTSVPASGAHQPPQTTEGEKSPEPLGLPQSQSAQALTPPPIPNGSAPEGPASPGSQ
Sequence of UniProt Q9UNX4 (Q9UNX4 whole entry): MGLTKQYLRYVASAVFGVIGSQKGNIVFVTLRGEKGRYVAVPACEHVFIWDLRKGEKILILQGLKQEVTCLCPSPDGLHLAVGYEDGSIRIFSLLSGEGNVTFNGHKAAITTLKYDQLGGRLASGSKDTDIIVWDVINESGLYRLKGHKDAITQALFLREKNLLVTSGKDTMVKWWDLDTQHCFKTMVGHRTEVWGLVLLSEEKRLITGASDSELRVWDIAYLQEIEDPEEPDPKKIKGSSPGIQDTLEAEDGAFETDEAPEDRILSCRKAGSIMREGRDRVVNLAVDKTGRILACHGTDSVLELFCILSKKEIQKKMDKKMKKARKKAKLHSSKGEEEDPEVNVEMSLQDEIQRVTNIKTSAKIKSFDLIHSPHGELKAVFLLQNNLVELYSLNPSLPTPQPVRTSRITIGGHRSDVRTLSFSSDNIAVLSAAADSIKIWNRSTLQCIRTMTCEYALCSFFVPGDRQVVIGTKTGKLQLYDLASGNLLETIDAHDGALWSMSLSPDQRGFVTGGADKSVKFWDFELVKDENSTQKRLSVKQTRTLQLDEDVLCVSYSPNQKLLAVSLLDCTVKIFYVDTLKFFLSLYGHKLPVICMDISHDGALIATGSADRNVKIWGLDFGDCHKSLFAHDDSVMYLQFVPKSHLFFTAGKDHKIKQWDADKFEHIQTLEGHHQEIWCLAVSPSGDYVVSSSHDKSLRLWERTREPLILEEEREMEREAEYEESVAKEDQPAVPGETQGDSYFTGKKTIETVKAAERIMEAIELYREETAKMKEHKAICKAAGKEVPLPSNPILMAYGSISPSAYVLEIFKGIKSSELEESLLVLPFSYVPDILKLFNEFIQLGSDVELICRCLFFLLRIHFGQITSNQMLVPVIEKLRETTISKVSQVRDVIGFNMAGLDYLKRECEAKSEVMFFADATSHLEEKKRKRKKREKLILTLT
Sequence of UniProt Q9UIV1 (Q9UIV1 whole entry): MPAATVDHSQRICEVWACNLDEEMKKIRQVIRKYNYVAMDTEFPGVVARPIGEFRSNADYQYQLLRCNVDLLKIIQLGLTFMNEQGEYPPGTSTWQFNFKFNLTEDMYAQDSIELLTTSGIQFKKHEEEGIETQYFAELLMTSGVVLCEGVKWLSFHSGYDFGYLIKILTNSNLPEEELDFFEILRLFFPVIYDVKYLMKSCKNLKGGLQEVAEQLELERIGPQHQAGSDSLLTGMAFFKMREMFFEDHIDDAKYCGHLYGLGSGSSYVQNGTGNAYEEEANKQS
Sequence of UniProt Q9Y2G5 (Q9Y2G5 whole entry): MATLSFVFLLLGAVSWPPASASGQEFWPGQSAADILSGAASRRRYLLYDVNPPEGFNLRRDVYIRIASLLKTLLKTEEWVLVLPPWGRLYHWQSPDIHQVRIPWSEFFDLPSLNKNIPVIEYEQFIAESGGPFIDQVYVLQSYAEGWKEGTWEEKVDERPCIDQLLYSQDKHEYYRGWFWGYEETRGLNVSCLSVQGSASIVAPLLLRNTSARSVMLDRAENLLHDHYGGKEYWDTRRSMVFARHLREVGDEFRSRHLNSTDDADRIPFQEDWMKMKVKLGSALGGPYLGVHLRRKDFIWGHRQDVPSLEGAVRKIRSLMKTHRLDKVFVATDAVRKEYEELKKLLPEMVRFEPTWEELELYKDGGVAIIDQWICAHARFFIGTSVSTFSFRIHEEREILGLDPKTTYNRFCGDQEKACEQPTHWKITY
Sequence of UniProt Q9Y5P4 (Q9Y5P4 whole entry): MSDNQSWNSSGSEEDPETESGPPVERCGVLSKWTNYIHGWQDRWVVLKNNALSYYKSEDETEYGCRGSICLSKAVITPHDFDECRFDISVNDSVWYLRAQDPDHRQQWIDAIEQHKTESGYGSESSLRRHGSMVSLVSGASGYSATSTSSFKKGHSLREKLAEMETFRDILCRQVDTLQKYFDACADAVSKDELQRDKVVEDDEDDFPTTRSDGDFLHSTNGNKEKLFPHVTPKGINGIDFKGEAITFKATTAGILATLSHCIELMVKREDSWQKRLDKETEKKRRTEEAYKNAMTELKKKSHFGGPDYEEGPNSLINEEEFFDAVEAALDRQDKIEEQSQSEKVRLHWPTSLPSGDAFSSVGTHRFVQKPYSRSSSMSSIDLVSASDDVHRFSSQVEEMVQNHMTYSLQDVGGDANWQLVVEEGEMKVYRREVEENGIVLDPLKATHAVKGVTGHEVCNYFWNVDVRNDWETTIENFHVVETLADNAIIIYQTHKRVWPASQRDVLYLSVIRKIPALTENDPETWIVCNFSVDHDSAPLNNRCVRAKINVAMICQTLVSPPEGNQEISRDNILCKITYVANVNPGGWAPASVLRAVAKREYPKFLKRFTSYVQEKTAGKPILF
Sequence of UniProt Q9Y570 (Q9Y570 whole entry): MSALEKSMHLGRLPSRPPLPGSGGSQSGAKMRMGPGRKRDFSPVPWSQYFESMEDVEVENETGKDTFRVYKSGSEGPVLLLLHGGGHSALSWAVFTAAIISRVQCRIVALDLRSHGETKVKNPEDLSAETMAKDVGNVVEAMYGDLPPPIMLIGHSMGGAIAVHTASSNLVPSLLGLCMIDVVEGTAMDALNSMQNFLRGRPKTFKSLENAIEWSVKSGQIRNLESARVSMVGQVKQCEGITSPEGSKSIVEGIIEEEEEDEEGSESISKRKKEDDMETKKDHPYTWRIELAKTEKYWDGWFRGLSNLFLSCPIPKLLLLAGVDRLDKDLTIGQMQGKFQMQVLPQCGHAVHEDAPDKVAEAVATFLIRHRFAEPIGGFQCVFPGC
Sequence of UniProt Q9Y3Q3 (Q9Y3Q3 whole entry): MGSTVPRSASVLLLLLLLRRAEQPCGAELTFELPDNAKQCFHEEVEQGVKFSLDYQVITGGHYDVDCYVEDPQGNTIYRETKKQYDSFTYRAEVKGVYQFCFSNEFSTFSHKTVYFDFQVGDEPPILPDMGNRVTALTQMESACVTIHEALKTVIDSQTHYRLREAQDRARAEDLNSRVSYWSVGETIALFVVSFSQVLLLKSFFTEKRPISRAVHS
Sequence of UniProt Q9ULE6 (Q9ULE6 whole entry): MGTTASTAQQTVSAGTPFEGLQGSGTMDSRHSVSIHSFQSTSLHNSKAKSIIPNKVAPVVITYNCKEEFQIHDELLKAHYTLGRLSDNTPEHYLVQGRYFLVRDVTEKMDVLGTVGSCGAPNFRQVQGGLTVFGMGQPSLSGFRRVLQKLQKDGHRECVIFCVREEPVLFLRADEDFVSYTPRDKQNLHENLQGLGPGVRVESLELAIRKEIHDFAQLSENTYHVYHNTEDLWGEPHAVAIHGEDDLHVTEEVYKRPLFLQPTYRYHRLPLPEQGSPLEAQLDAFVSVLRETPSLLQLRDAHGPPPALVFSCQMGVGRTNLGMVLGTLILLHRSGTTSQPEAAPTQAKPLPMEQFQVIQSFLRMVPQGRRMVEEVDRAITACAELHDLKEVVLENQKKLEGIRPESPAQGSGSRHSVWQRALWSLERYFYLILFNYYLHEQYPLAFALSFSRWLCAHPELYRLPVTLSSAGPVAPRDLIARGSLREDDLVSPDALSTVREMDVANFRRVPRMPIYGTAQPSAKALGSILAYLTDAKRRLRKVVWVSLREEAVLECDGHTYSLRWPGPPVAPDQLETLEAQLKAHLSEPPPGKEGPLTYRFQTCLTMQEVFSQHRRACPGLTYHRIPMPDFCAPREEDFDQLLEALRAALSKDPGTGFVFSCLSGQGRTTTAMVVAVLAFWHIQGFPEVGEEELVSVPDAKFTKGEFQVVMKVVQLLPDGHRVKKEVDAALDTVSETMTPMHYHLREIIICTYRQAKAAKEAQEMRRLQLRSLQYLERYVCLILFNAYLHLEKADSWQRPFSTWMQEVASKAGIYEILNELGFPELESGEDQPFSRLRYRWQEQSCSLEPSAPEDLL

Take UniProt Q9UPN4-2|Q9UPN4-3|I3L2J8|Q9UPN4: the NP40-soluble protein abundance (concentration: 1mM) was found to be 1.15 ± 0.14; the NP40-soluble protein abundance (concentration: 2mM) was 1.18 ± 0.14; the NP40-soluble protein abundance (concentration: 4mM) amounted to 1.35 ± 0.12; the NP40-soluble protein abundance (concentration: 6mM) amounted to 1.45 ± 0.21; the NP40-soluble protein abundance (concentration: 8mM) worked out at 1.47 ± 0.26; the NP40-soluble protein abundance (concentration: 10mM) was 1.7 ± 0.26.
“UniProt Q9Y639|Q9Y639-1|Q9Y639-3|Q9Y639-5”: the NP40-soluble protein abundance (concentration: 1mM) came to 0.919 ± 0.11; the NP40-soluble protein abundance (concentration: 2mM) worked out at 0.888 ± 0.06; the NP40-soluble protein abundance (concentration: 4mM) is 0.938 ± 0.1; the NP40-soluble protein abundance (concentration: 6mM) is 0.926 ± 0.084; the NP40-soluble protein abundance (concentration: 8mM) came to 0.896 ± 0.061; the NP40-soluble protein abundance (concentration: 10mM) was 0.851 ± 0.11.
For the target UniProt Q9Y2H0|Q9Y2H0-3|Q9Y2H0-1, the NP40-soluble protein abundance runs as follows: (concentration: 1mM) 0.921 ± 0.038; (concentration: 2mM) 0.899 ± 0.068; (concentration: 4mM) 0.922 ± 0.045; (concentration: 6mM) 0.944 ± 0.025; (concentration: 8mM) 0.861 ± 0.093; (concentration: 10mM) 0.85 ± 0.052.
As for UniProt Q9Y5P4|Q9Y5P4-2|Q9Y5P4-3, the NP40-soluble protein abundance turned out to be 0.9555 ± 0.0053 (concentration: 1mM); 0.974 ± 0.025 (concentration: 2mM); 0.948 ± 0.011 (concentration: 4mM); 0.949 ± 0.024 (concentration: 6mM); 0.93 ± 0.011 (concentration: 8mM); 0.954 ± 0.026 (concentration: 10mM).
As to PARP4 (UniProt Q9UKK3), the NP40-soluble protein abundance (concentration: 1mM) stood at 1.14 ± 0.017; the NP40-soluble protein abundance (concentration: 2mM) turned out to be 1.15 ± 0.12; the NP40-soluble protein abundance (concentration: 4mM) came out at 1.12 ± 0.083; the NP40-soluble protein abundance (concentration: 6mM) is 1.15 ± 0.14; the NP40-soluble protein abundance (concentration: 8mM) worked out at 1.14 ± 0.042; the NP40-soluble protein abundance (concentration: 10mM) was 1.19 ± 0.085.
TMED3 (UniProt Q9Y3Q3): the NP40-soluble protein abundance reads like this: (concentration: 1mM) 1.08 ± 0.12; (concentration: 2mM) 1.07 ± 0.12; (concentration: 4mM) 1.06 ± 0.086; (concentration: 6mM) 1.04 ± 0.13; (concentration: 8mM) 1.06 ± 0.057; (concentration: 10mM) 1.04 ± 0.088.
For UniProt Q9ULV4|Q9ULV4-2|Q9ULV4-3, the NP40-soluble protein abundance stood at 1.08 ± 0.086 (concentration: 1mM); 1.16 ± 0.1 (concentration: 2mM); 1.24 ± 0.11 (concentration: 4mM); 1.4 ± 0.12 (concentration: 6mM); 1.43 ± 0.13 (concentration: 8mM); 1.52 ± 0.16 (concentration: 10mM).
Consider UniProt Q9UL15|Q9UL15-2, for which the NP40-soluble protein abundance runs as follows: (concentration: 1mM) 0.964 ± 0.032; (concentration: 2mM) 0.988 ± 0.024; (concentration: 4mM) 0.976 ± 0.035; (concentration: 6mM) 0.993 ± 0.018; (concentration: 8mM) 0.971 ± 0.01; (concentration: 10mM) 0.979 ± 0.029.
In the case of WDR3 (UniProt Q9UNX4), the NP40-soluble protein abundance (concentration: 1mM) amounted to 1.28 ± 0.11; the NP40-soluble protein abundance (concentration: 2mM) was determined as 1.46 ± 0.1; the NP40-soluble protein abundance (concentration: 4mM) is 1.82 ± 0.17; the NP40-soluble protein abundance (concentration: 6mM) was found to be 1.97 ± 0.2; the NP40-soluble protein abundance (concentration: 8mM) was 2.23 ± 0.2; the NP40-soluble protein abundance (concentration: 10mM) came to 2.34 ± 0.13.
For the target UniProt Q9UP95|Q9UP95-5|Q9UP95-6, the NP40-soluble protein abundance by setting is: (concentration: 1mM) 0.956 ± 0.1; (concentration: 2mM) 0.979 ± 0.12; (concentration: 4mM) 0.964 ± 0.11; (concentration: 6mM) 1.03 ± 0.058; (concentration: 8mM) 0.909 ± 0.099; (concentration: 10mM) 0.989 ± 0.035.
Turning to POFUT2 (UniProt Q9Y2G5), the NP40-soluble protein abundance came out at 1 ± 0.037 (concentration: 1mM); 1.04 ± 0.019 (concentration: 2mM); 1.01 ± 0.012 (concentration: 4mM); 1.02 ± 0.04 (concentration: 6mM); 0.955 ± 0.029 (concentration: 8mM); 0.975 ± 0.017 (concentration: 10mM).
With UniProt Q9ULE6, the NP40-soluble protein abundance is 1.08 ± 0.084 (concentration: 1mM); 1.03 ± 0.12 (concentration: 2mM); 1.06 ± 0.092 (concentration: 4mM); 0.991 ± 0.1 (concentration: 6mM); 1.05 ± 0.045 (concentration: 8mM); 1.02 ± 0.048 (concentration: 10mM).
CNOT7 (UniProt Q9UIV1): the NP40-soluble protein abundance was 1.23 ± 0.044 (concentration: 1mM); 1.22 ± 0.06 (concentration: 2mM); 1.29 ± 0.038 (concentration: 4mM); 1.25 ± 0.037 (concentration: 6mM); 1.3 ± 0.061 (concentration: 8mM); 1.26 ± 0.076 (concentration: 10mM).
ACAD8 (UniProt Q9UKU7): the NP40-soluble protein abundance is 1.01 ± 0.049 (concentration: 1mM); 1 ± 0.064 (concentration: 2mM); 0.988 ± 0.033 (concentration: 4mM); 0.961 ± 0.058 (concentration: 6mM); 0.983 ± 0.029 (concentration: 8mM); 0.99 ± 0.038 (concentration: 10mM).
As to NOB1 (UniProt Q9ULX3), the NP40-soluble protein abundance by setting is: (concentration: 1mM) 1.07 ± 0.023; (concentration: 2mM) 1.06 ± 0.086; (concentration: 4mM) 1.03 ± 0.077; (concentration: 6mM) 1.07 ± 0.13; (concentration: 8mM) 1.08 ± 0.054; (concentration: 10mM) 1.05 ± 0.065.
Take PPME1 (UniProt Q9Y570): the NP40-soluble protein abundance reads like this: (concentration: 1mM) 0.951 ± 0.039; (concentration: 2mM) 0.972 ± 0.056; (concentration: 4mM) 0.956 ± 0.037; (concentration: 6mM) 0.933 ± 0.085; (concentration: 8mM) 0.941 ± 0.023; (concentration: 10mM) 0.953 ± 0.058.
Consider UniProt Q9UPN7, for which the NP40-soluble protein abundance (concentration: 1mM) was determined as 0.945 ± 0.014; the NP40-soluble protein abundance (concentration: 2mM) stood at 0.941 ± 0.046; the NP40-soluble protein abundance (concentration: 4mM) is 0.941 ± 0.029; the NP40-soluble protein abundance (concentration: 6mM) stood at 0.917 ± 0.041; the NP40-soluble protein abundance (concentration: 8mM) was 0.924 ± 0.018; the NP40-soluble protein abundance (concentration: 10mM) turned out to be 0.93 ± 0.037.
For the target UniProt Q9UHB6|F8VQE1|Q9UHB6-2, the NP40-soluble protein abundance runs as follows: (concentration: 1mM) 1.05 ± 0.14; (concentration: 2mM) 1.16 ± 0.14; (concentration: 4mM) 1.35 ± 0.16; (concentration: 6mM) 1.56 ± 0.21; (concentration: 8mM) 1.62 ± 0.12; (concentration: 10mM) 1.86 ± 0.18.

(Values after the supplement of paper PMC6411743.)
